Reference: the supplement of paper PMC10849652
Of roughly 8,800 targets only a part is listed; those with a hit were picked by preference. About 0.5% of all pairs of compound and target were hits.

Assays:
Assay in all cases: log2 fold change, soluble protein after heating vs DMSO (PISA); higher = thermal stabilisation; K562 lysate, 10 uM; active = over 0.2 and 3.5 SD of the protein, either way, in both replicates (recomputed)
nilotinib = compound: Cc1cn(-c2cc(NC(=O)c3ccc(C)c(Nc4nccc(-c5cccnc5)n4)c3)cc(C(F)(F)F)c2)cn1 [nilotinib]
How it was run: (§1)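 The values are log-two fold changes in thermal stability compared with solvent controls and come from duplicates. They were obtained by TMTpro 16plex LC-MS/MS, with channel sums equalised, on the supernatant after 21,000xg for 90 min. That supernatant came from crude K562 extract at 1 mg/mL protein treated with 10 μM compound for 30 min, heated for 3 min across 48°C-58°C, pooled and brought to 0.5% NP-40 at 4°C.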

[1] = compound: Cc1nc(Nc2n[nH]c3c2CN(C(=O)N[C@H](CN(C)C)c2ccccc2)C3(C)C)c2sccc2n1
How it was run: as §1

dasatinib = compound: Cc1nc(Nc2ncc(C(=O)Nc3c(C)cccc3Cl)s2)cc(N2CCN(CCO)CC2)n1 [dasatinib]
How it was run: as §1

[2] = compound: Cc1ncc(-c2ccnc(Nc3ccc(S(C)(=O)=O)cc3)n2)n1C(C)C
How it was run: as §1

[3] = compound: Cn1cc(-c2ccc3c(c2)CCN3C(=O)Cc2cccc(C(F)(F)F)c2)c2c(N)ncnc21
How it was run: as §1

quisinostat = compound: Cn1cc(CNCC2CCN(c3ncc(C(=O)NO)cn3)CC2)c2ccccc21 [quisinostat]
How it was run: as §1

tipifarnib = compound: Cn1cncc1[C@@](N)(c1ccc(Cl)cc1)c1ccc2c(c1)c(-c1cccc(Cl)c1)cc(=O)n2C [tipifarnib]
How it was run: as §1

[4] = compound: NC(=O)Nc1cc(-c2cccc(F)c2)sc1C(=O)N[C@H]1CCCNC1
How it was run: as §1

[5] = compound: NC(=O)c1cnc(N[C@@H]2CCCC[C@@H]2N)nc1Nc1cccc(-n2nccn2)c1
How it was run: as §1

[6] = compound: NC1(c2ccc(-c3nc4ccn5c(=O)[nH]nc5c4cc3-c3ccccc3)cc2)CCC1
How it was run: as §1

Measured: log2 fold change

NRIP1 (UniProt P48552)
UniProt P48552, sequence (P48552 whole entry, looked up): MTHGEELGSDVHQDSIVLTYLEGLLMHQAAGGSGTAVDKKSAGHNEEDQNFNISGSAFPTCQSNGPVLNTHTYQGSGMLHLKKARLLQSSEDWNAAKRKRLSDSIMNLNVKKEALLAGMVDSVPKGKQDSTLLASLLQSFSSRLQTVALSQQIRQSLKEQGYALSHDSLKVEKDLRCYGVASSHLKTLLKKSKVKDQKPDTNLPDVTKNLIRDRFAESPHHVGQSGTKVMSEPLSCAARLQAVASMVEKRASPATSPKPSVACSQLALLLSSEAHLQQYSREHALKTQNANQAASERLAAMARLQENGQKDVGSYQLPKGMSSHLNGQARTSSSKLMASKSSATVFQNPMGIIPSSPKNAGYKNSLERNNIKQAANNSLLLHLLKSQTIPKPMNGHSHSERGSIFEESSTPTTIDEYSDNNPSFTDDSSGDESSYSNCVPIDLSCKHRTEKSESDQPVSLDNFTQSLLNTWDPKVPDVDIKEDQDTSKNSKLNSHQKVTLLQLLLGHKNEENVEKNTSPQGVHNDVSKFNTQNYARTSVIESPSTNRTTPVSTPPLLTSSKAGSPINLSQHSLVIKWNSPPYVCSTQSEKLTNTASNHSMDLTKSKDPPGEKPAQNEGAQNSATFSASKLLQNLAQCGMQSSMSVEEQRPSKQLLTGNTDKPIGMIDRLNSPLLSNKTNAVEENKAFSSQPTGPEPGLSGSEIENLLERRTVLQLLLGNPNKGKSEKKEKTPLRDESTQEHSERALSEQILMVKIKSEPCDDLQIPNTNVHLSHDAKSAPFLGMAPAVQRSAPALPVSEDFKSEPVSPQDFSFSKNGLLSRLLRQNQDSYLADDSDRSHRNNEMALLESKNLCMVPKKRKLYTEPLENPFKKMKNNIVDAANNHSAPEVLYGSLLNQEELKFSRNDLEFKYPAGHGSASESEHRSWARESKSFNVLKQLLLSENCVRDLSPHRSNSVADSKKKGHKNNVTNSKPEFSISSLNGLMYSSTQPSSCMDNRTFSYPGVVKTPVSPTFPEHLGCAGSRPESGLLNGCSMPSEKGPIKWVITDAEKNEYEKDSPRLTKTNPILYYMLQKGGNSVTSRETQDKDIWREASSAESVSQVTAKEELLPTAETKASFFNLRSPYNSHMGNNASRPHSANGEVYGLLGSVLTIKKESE
inactive: nilotinib 0.035 | [1] -0.127 | dasatinib 0.135 | [2] 0.035 | [3] 0 | quisinostat -0.437 | tipifarnib -0.03 | [4] 0.083 | [5] 0.022 | [6] -0.048

OGFOD2 (UniProt Q6N063)
inactive: nilotinib -0.002 | [1] 0.005 | dasatinib 0.006 | [2] 0.063 | [3] 0.048 | quisinostat 0.031 | tipifarnib 0.026 | [4] 0.049 | [5] -0.017 | [6] 0.049

NIFK (UniProt Q9BYG3)
inactive: nilotinib 0.033 | [1] -0.003 | dasatinib -0.012 | [2] 0.035 | [3] -0.01 | quisinostat -0.042 | tipifarnib 0.002 | [4] 0.037 | [5] -0.016 | [6] -0.038

NMRAL1 (UniProt Q9HBL8)
inactive: nilotinib -0.017 | [1] 0.004 | dasatinib -0.035 | [2] -0.005 | [3] -0.039 | quisinostat 0.025 | tipifarnib 0.01 | [4] -0.021 | [5] 0.012 | [6] 0.045

NEDD8 (UniProt Q15843)
inactive: nilotinib 0.004 | [1] -0.073 | dasatinib 0.027 | [2] 0.103 | [3] -0.034 | quisinostat 0.034 | tipifarnib 0.066 | [4] -0.038 | [5] -0.057 | [6] 0.018

NOCT (UniProt Q9UK39)
UniProt Q9UK39, sequence (Q9UK39 whole entry, looked up): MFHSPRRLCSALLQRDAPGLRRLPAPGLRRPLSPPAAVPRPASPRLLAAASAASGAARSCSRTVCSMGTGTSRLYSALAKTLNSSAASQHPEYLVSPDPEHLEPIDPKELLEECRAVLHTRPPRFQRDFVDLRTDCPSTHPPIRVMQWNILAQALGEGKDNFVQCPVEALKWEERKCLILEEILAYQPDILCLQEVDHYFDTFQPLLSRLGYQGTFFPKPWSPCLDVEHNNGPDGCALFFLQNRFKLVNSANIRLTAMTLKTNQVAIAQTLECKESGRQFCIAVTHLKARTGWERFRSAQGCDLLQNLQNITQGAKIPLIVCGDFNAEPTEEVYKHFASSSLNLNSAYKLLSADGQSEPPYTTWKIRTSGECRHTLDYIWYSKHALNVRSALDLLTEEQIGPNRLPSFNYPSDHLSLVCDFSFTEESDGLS
inactive: nilotinib -0.045 | [1] 0.011 | dasatinib 0.013 | [2] -0.084 | [3] 0.017 | quisinostat 0 | tipifarnib 0.061 | [4] 0.043 | [5] 0.004 | [6] -0.014

MYD88 isoform 6 (UniProt Q99836)
inactive: nilotinib -0.003 | [1] 0.001 | dasatinib -0.021 | [2] -0.027 | [3] 0.024 | quisinostat -0.033 | tipifarnib 0.004 | [4] 0 | [5] 0.03 | [6] 0.054

NFATC1 (UniProt O95644)
inactive: nilotinib -0.048 | [1] -0.055 | dasatinib 0.014 | [2] 0.014 | [3] 0.037 | quisinostat -0.097 | tipifarnib 0.006 | [4] 0.042 | [5] -0.002 | [6] -0.058

NAA30 (UniProt Q147X3)
inactive: nilotinib -0.036 | [1] 0.019 | dasatinib -0.042 | [2] 0.059 | [3] -0.005 | quisinostat 0.032 | tipifarnib -0.097 | [4] 0.001 | [5] -0.018 | [6] 0.041

NAA38 isoform 2 (UniProt Q9BRA0)
inactive: nilotinib -0.024 | [1] 0.059 | dasatinib -0.014 | [2] -0.007 | [3] 0.001 | quisinostat 0.03 | tipifarnib -0.03 | [4] 0.027 | [5] 0.016 | [6] -0.019

NUDT4 (UniProt Q9NZJ9)
inactive: nilotinib 0.115 | [1] -0.03 | dasatinib 0.038 | [2] -0.002 | [3] 0.006 | quisinostat 0.129 | tipifarnib 0.11 | [4] 0.018 | [5] -0.059 | [6] 0.022

MYO1D (UniProt O94832)
inactive: nilotinib 0.002 | [1] -0.01 | dasatinib -0.036 | [2] -0.006 | [3] 0.016 | quisinostat -0.031 | tipifarnib -0.004 | [4] 0.05 | [5] 0 | [6] -0.042

NOSTRIN (UniProt Q8IVI9)
inactive: nilotinib -0.015 | [1] -0.02 | dasatinib -0.022 | [2] 0.03 | [3] 0.01 | quisinostat -0.031 | tipifarnib -0.008 | [4] 0.01 | [5] -0.018 | [6] 0.064

NELFCD (UniProt Q8IXH7)
inactive: nilotinib -0.024 | [1] 0.015 | dasatinib -0.019 | [2] -0.025 | [3] 0.034 | quisinostat -0.083 | tipifarnib -0.032 | [4] 0.046 | [5] 0.013 | [6] -0.031

NCK1 (UniProt P16333)
inactive: nilotinib -0.071 | [1] 0.015 | dasatinib -0.005 | [2] -0.037 | [3] -0.015 | quisinostat -0.053 | tipifarnib 0.018 | [4] 0.029 | [5] 0.001 | [6] 0.008

NT5DC2 isoform 2 (UniProt Q9H857)
inactive: nilotinib 0.025 | [1] -0.041 | dasatinib 0.067 | [2] 0.029 | [3] -0.027 | quisinostat -0.002 | tipifarnib -0.027 | [4] -0.002 | [5] 0.06 | [6] -0.011

MSH2 (UniProt P43246)
inactive: nilotinib -0.005 | [1] -0.008 | dasatinib -0.038 | [2] -0.01 | [3] 0.01 | quisinostat -0.08 | tipifarnib 0.004 | [4] 0.046 | [5] 0.016 | [6] -0.017

NONO (UniProt Q15233)
inactive: nilotinib -0.007 | [1] -0.011 | dasatinib -0.047 | [2] 0.007 | [3] 0.012 | quisinostat -0.004 | tipifarnib -0.007 | [4] 0.022 | [5] 0.008 | [6] -0.013

NARF (UniProt Q9UHQ1)
inactive: nilotinib -0.029 | [1] 0.011 | dasatinib 0.01 | [2] -0.031 | [3] 0.014 | quisinostat -0.03 | tipifarnib -0.062 | [4] 0.017 | [5] -0.079 | [6] 0.005

NFKBIB (UniProt Q15653)
inactive: nilotinib -0.004 | [1] -0.015 | dasatinib -0.042 | [2] 0.052 | [3] 0.043 | quisinostat -0.062 | tipifarnib 0.059 | [4] 0.025 | [5] 0.004 | [6] -0.08

MRPL53 (UniProt Q96EL3)
inactive: nilotinib -0.04 | [1] 0.026 | dasatinib -0.018 | [2] 0.015 | [3] 0.06 | quisinostat 0.02 | tipifarnib -0.034 | [4] -0.041 | [5] -0.006 | [6] 0.031

MYCBP2 (UniProt O75592)
inactive: nilotinib 0.028 | [1] -0.013 | dasatinib -0.038 | [2] -0.013 | [3] 0.015 | quisinostat -0.116 | tipifarnib -0.008 | [4] 0.019 | [5] 0.012 | [6] -0.013

NTMT1 (UniProt Q9BV86)
inactive: nilotinib -0.033 | [1] -0.026 | dasatinib -0.053 | [2] 0.002 | [3] 0.047 | quisinostat -0.051 | tipifarnib 0.012 | [4] 0.07 | [5] -0.049 | [6] -0.002

OSGEP (UniProt Q9NPF4)
inactive: nilotinib -0.005 | [1] 0.008 | dasatinib 0.002 | [2] 0.018 | [3] 0.025 | quisinostat -0.006 | tipifarnib 0.026 | [4] -0.012 | [5] -0.027 | [6] 0.03

PAXBP1 (UniProt Q9Y5B6)
inactive: nilotinib -0.014 | [1] 0.012 | dasatinib -0.046 | [2] 0.011 | [3] 0.024 | quisinostat -0.041 | tipifarnib -0.008 | [4] 0.031 | [5] 0.023 | [6] -0.006

PANK4 (UniProt Q9NVE7)
UniProt Q9NVE7, sequence (Q9NVE7 whole entry, looked up): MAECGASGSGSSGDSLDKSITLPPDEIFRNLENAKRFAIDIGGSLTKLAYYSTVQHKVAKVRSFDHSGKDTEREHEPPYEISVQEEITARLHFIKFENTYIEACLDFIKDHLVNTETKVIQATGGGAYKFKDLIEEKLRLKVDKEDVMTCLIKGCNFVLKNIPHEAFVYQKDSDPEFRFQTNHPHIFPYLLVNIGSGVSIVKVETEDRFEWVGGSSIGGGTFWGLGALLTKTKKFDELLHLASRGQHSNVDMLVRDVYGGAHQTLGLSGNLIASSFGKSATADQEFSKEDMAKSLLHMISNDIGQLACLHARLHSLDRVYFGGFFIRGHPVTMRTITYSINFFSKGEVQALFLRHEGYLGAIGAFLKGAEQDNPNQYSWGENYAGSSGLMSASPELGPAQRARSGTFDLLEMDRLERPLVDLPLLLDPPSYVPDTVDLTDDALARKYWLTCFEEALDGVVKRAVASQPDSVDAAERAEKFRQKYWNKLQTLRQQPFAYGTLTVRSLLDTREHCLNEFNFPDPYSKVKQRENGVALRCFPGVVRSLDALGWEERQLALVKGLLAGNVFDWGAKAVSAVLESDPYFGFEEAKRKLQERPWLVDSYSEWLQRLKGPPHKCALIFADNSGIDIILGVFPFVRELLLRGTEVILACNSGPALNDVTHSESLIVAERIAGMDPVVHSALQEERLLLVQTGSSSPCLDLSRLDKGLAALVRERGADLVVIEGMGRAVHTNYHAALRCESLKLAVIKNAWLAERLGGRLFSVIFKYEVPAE
inactive: nilotinib 0.028 | [1] -0.006 | dasatinib -0.086 | [2] -0.006 | [3] 0.003 | quisinostat -0.054 | tipifarnib 0.009 | [4] 0.038 | [5] -0.003 | [6] -0.045

OTC (UniProt P00480)
inactive: nilotinib -0.105 | [1] -0.023 | dasatinib -0.347 | [2] -0.159 | [3] 0.106 | quisinostat -0.492 | tipifarnib 0.054 | [4] -0.055 | [5] 0.071 | [6] -0.075

NBEAL2 (UniProt Q6ZNJ1)
UniProt Q6ZNJ1, sequence (Q6ZNJ1 whole entry, looked up): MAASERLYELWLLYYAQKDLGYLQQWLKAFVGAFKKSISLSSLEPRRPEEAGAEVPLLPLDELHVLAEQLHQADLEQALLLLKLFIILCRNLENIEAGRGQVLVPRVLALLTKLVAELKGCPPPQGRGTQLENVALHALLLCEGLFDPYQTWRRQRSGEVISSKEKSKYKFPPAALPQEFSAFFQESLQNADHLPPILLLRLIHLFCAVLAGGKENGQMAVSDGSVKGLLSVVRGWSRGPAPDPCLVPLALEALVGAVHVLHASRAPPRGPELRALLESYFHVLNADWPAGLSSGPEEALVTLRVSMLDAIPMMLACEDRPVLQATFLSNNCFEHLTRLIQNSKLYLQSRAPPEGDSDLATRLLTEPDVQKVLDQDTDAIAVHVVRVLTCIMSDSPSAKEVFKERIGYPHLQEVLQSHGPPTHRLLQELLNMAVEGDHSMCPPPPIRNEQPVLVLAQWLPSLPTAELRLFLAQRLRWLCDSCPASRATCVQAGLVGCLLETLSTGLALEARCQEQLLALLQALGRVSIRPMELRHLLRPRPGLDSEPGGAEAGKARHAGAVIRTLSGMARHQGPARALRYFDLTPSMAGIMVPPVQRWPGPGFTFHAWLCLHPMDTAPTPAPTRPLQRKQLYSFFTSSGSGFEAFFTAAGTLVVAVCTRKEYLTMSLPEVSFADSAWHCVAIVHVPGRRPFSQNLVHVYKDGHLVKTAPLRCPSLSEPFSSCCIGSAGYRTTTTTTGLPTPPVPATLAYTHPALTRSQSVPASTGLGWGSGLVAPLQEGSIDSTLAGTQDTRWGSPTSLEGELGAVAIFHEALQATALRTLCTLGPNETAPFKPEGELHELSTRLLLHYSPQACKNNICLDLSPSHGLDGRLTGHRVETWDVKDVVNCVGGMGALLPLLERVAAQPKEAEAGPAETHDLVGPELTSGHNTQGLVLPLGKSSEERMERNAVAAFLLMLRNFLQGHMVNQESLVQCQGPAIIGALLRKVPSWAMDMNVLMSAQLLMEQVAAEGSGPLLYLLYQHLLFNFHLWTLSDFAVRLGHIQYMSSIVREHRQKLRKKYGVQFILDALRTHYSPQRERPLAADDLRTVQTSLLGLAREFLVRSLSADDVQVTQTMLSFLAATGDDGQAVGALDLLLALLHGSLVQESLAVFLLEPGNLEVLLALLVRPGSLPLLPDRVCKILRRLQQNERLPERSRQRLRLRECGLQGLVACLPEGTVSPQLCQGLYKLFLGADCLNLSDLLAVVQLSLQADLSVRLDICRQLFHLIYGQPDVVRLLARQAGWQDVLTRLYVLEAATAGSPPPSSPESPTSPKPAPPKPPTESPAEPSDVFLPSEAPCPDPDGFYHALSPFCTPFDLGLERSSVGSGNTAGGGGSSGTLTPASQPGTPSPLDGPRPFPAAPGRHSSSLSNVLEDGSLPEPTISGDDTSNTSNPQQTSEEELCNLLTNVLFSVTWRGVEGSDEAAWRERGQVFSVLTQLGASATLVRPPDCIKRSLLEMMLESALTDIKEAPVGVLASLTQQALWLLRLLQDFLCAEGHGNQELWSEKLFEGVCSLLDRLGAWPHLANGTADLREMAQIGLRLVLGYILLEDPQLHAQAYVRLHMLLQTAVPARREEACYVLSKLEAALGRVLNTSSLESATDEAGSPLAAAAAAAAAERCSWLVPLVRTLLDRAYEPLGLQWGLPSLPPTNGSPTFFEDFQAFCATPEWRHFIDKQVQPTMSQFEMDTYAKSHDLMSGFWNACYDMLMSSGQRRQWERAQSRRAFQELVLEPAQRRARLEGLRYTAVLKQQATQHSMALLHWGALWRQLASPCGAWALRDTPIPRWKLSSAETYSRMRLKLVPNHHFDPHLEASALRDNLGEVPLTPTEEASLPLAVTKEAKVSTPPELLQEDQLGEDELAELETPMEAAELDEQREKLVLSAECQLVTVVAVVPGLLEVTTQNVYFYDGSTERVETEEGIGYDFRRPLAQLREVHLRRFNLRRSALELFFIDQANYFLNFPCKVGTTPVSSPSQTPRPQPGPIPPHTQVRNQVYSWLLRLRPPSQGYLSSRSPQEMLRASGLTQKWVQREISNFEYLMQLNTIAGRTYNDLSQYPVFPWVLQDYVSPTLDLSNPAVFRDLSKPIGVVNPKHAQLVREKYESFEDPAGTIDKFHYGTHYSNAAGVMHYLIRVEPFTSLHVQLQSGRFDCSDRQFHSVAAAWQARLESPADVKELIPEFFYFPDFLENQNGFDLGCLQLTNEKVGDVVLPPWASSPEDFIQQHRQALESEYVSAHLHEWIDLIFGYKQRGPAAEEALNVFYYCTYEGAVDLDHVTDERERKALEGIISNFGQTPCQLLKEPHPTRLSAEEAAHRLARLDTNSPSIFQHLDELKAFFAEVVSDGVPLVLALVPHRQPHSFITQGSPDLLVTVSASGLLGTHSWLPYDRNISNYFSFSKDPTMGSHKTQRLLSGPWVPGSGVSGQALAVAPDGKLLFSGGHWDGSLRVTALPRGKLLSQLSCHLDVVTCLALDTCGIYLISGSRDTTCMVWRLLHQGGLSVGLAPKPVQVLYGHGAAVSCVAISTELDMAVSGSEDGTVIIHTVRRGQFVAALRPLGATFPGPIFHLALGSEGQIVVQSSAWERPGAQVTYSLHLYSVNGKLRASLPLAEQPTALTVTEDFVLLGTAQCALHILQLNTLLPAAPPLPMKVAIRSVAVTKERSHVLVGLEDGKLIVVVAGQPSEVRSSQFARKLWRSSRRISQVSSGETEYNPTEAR
inactive: nilotinib 0.031 | [1] -0.008 | dasatinib -0.069 | [2] 0.036 | [3] 0.029 | quisinostat -0.077 | tipifarnib -0.017 | [4] 0.033 | [5] 0.014 | [6] 0.06

OGT (UniProt O15294)
inactive: nilotinib 0.018 | [1] 0.01 | dasatinib -0.027 | [2] -0.002 | [3] 0.041 | quisinostat -0.067 | tipifarnib -0.012 | [4] 0.026 | [5] 0.009 | [6] -0.023

OTUD7B (UniProt Q6GQQ9)
inactive: nilotinib -0.017 | [1] 0.017 | dasatinib 0.005 | [2] 0.03 | [3] 0.027 | quisinostat -0.252 | tipifarnib 0.05 | [4] 0.142 | [5] 0.026 | [6] -0.095
